11 compounds from PMC5540273 (PLoS ONE, 2017) can be followed below.

Structures are written as SMILES.

Some test systems named below: CHEK2; CIT; CLK1; CLK2; CLK3; CLK4; CSF1R-autoinhibited; CSF1R; CSK; CSNK1A1L; CSNK1A1; CSNK1D; CSNK1E; CSNK1G1; CSNK1G2; CSNK1G3; CSNK2A1; CSNK2A2; DAPK1.
Holding throughout (conditions): concentration: 1 μM, replicates: in singlicate; n = 1
The test system of the next assay is T1, CTK.
T1 construct: gene MATK
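Also: KINOMEscan kinase panel screen.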

Take `COc1cccc(NC(=O)NC2CCN(c3ccnc(Nc4ccc(F)cc4)n3)C2)c1` (stereo not shown) [GSK1379721]: the “%Inh” value in the assay with CHEK2 was 27%; in the assay on CIT it was 23%; in the assay on CLK1 it was 25%; with CLK2, 1%; with CLK3 it was 21%; in the assay with CLK4, 0%. The “%Inh” value with CSF1R-autoinhibited is given as 17%; in the assay on CSF1R, 14%; with CSK it was 6%; in the assay with CSNK1A1L, 0%; in the assay with CSNK1A1 it was 0%; in the assay with CSNK1D, 0%. Moreover, the “%Inh” value in the assay on CSNK1E was determined as 37%; in the assay with CSNK1G1, 9%; in the assay with CSNK1G2, 0%; in the assay on CSNK1G3, 27%; with CSNK2A1, 0%; in the assay with CSNK2A2, 10%. For the same compound, the “%Inh” value worked out at 0% in the assay with CTK and 10% in the assay on DAPK1.
As to `O=C(Nc1ccccc1)Nc1cccc(Oc2ccc3nccn3n2)c1`, the “%Inh” value was determined as 1% in the assay on CHEK2; 100% with CIT; 6% with CLK1; 0% in the assay with CLK2; 0% in the assay with CLK3; 0% in the assay on CLK4. Also, the “%Inh” value is on record as 0% with CSF1R-autoinhibited; 99.6% in the assay on CSF1R; 0% with CSK; 59% in the assay on CSNK1A1L; 0% in the assay with CSNK1A1; 0% with CSNK1D. For the same compound, the “%Inh” value with CSNK1E amounted to 0%; with CSNK1G1, 0%; in the assay on CSNK1G2 it was 0%; in the assay with CSNK1G3, 2%; with CSNK2A1, 0%; in the assay on CSNK2A2 it was 0%. For the same compound, the “%Inh” value in the assay with CTK was 0%; in the assay with DAPK1, 10%.
For `C[C@@H]1CCCCN1c1cc(-c2ccc3c(N)n[nH]c3c2)nc(N)n1` [GSK2258759], the “%Inh” value in the assay with CHEK2 is 12%; in the assay with CIT it was 36%; in the assay with CLK1, 12%; in the assay with CLK2, 0%; with CLK3 it was 0%; in the assay on CLK4, 13%. For the same compound, the “%Inh” value is listed as 13% with CSF1R-autoinhibited; 2% in the assay on CSF1R; 2% in the assay with CSK; 0% in the assay on CSNK1A1L; 0% in the assay on CSNK1A1; 39% in the assay with CSNK1D. For the same compound, the “%Inh” value worked out at 35% in the assay on CSNK1E; 6% with CSNK1G1; 0% in the assay with CSNK1G2; 26% in the assay on CSNK1G3; 6% in the assay with CSNK2A1; 76% in the assay with CSNK2A2. In addition, the “%Inh” value is recorded as 0% with CTK and 18% in the assay with DAPK1.
With `CC(C)(C)c1ccc(C(=O)Nc2cn3cc(Cl)ccc3n2)cc1`, the “%Inh” value in the assay on CHEK2 is 2%; in the assay with CIT it was 27%; in the assay on CLK1 it was 75%; with CLK2 it was 29%; with CLK3 it was 2%; in the assay on CLK4 it was 75%. Further, the “%Inh” value is 14% with CSF1R-autoinhibited; 1% in the assay on CSF1R; 0% in the assay with CSK; 0% in the assay with CSNK1A1L; 19% in the assay with CSNK1A1; 67% in the assay on CSNK1D. In addition, the “%Inh” value in the assay with CSNK1E is 59%; in the assay with CSNK1G1, 0%; with CSNK1G2, 16%; with CSNK1G3 it was 0%; in the assay with CSNK2A1, 0%; in the assay with CSNK2A2 it was 0%. Moreover, the “%Inh” value in the assay on CTK was 0%; in the assay with DAPK1, 20%.
`O=C1NC(=O)C(N2CCc3ccccc32)=C1c1ccccc1Cl` [SB-373598]: the “%Inh” value is reported as 0% with CHEK2; 29% in the assay on CIT; 12% with CLK1; 45% in the assay on CLK2; 0% in the assay on CLK3; 19% in the assay with CLK4. Further, the “%Inh” value is recorded as 0% in the assay with CSF1R-autoinhibited; 4% in the assay with CSF1R; 46% in the assay with CSK; 15% in the assay with CSNK1A1L; 33% in the assay with CSNK1A1; 18% in the assay on CSNK1D. For the same compound, the “%Inh” value is given as 18% in the assay on CSNK1E; 13% in the assay on CSNK1G1; 9% with CSNK1G2; 14% in the assay with CSNK1G3; 2% in the assay on CSNK2A1; 15% with CSNK2A2. Also, the “%Inh” value in the assay on CTK was determined as 0%; in the assay with DAPK1 it was 22%.
As for `Cn1ccc2ncnc(Oc3cccc(C(=O)Nc4ccccc4)c3)c21`, the “%Inh” value was 0% in the assay with CHEK2; 8% in the assay with CIT; 9% in the assay with CLK1; 0% with CLK2; 0% in the assay on CLK3; 18% in the assay on CLK4. The “%Inh” value is recorded as 9% with CSF1R-autoinhibited; 6% with CSF1R; 14% with CSK; 2% with CSNK1A1L; 0% in the assay on CSNK1A1; 0% in the assay with CSNK1D. Besides, the “%Inh” value in the assay on CSNK1E is listed as 1%; in the assay with CSNK1G1, 0%; in the assay with CSNK1G2, 0%; in the assay with CSNK1G3, 2%; in the assay on CSNK2A1, 25%; with CSNK2A2, 11%. Also, the figures for the “%Inh” value in the assay with CTK and in the assay on DAPK1 were 17% and 20%, respectively.
In the case of `Cc1c(Cn2ccn3c(=O)cc(N4CCOCC4)nc23)cccc1C(F)(F)F` [GSK2289044], the “%Inh” value with CHEK2 was found to be 0%; in the assay with CIT, 22%; in the assay with CLK1 it was 33%; in the assay on CLK2, 54%; in the assay on CLK3, 20%; in the assay on CLK4, 33%. Also, the “%Inh” value in the assay with CSF1R-autoinhibited is 0%; in the assay on CSF1R, 9%; in the assay with CSK, 0%; in the assay with CSNK1A1L, 0%; with CSNK1A1, 33%; in the assay with CSNK1D it was 6%. Moreover, the “%Inh” value stood at 25% in the assay with CSNK1E; 19% in the assay on CSNK1G1; 5% in the assay with CSNK1G2; 18% with CSNK1G3; 0% in the assay on CSNK2A1; 3% in the assay on CSNK2A2. The “%Inh” value in the assay with CTK is listed as 0%; in the assay with DAPK1, 13%.
For `O=C(Nc1n[nH]c2nc(-c3nccs3)c(Br)cc12)C1CC1` [SB-742251], the “%Inh” value in the assay on CHEK2 stood at 0%; with CIT it was 3%; in the assay with CLK1, 1%; with CLK2 it was 0%; in the assay with CLK3 it was 11%; in the assay on CLK4 it was 0%. Also, the “%Inh” value with CSF1R-autoinhibited is recorded as 17%; in the assay on CSF1R it was 0%; with CSK it was 0%; with CSNK1A1L, 19%; with CSNK1A1, 0%; with CSNK1D it was 21%. Moreover, the “%Inh” value was 14% in the assay on CSNK1E; 13% in the assay with CSNK1G1; 0% in the assay on CSNK1G2; 0% in the assay with CSNK1G3; 0% in the assay with CSNK2A1; 36% with CSNK2A2. For the same compound, the figures for the “%Inh” value with CTK and with DAPK1 were 15% and 0%, respectively.
Consider `COc1ccccc1-c1ccc2c(NC(=O)C3CC3)n[nH]c2n1` [SB-711239], for which the “%Inh” value with CHEK2 is 19%; with CIT it was 22%; in the assay with CLK1, 3%; in the assay on CLK2, 0%; with CLK3, 0%; in the assay on CLK4, 33%. The “%Inh” value with CSF1R-autoinhibited was found to be 30%; with CSF1R, 0%; with CSK, 62%; in the assay with CSNK1A1L it was 6%; in the assay on CSNK1A1, 10%; with CSNK1D, 0%. The “%Inh” value in the assay with CSNK1E was found to be 2%; in the assay on CSNK1G1, 0%; with CSNK1G2, 5%; in the assay on CSNK1G3 it was 11%; in the assay on CSNK2A1 it was 0%; with CSNK2A2, 0%. Besides, the “%Inh” value in the assay on CTK and with DAPK1 was 0% each time.
As to `Cn1ccc2ncnc(Oc3ccc(NC(=O)Nc4ccccc4)cc3)c21`, the “%Inh” value is reported as 14% with CHEK2; 22% in the assay on CIT; 1% in the assay with CLK1; 0% in the assay with CLK2; 0% with CLK3; 14% in the assay on CLK4. The “%Inh” value is reported as 10% with CSF1R-autoinhibited; 95.1% in the assay on CSF1R; 0% with CSK; 3% in the assay on CSNK1A1L; 4% in the assay on CSNK1A1; 13% with CSNK1D. Also, the “%Inh” value is 5% with CSNK1E; 0% in the assay on CSNK1G1; 11% in the assay on CSNK1G2; 0% with CSNK1G3; 14% in the assay on CSNK2A1; 0% with CSNK2A2. The “%Inh” value came to 0% in the assay on CTK and 11% in the assay with DAPK1.
`Cl.NC(=O)c1cccc(Nc2nccc(Nc3ccc(Oc4cccc(Cl)c4)c(Cl)c3)n2)c1` [GW659008]: the “%Inh” value in the assay on CHEK2 is 0%; in the assay on CIT, 19%; in the assay with CLK1, 13%; in the assay on CLK2, 0%; with CLK3, 10%; in the assay with CLK4, 17%. The “%Inh” value with CSF1R-autoinhibited worked out at 22%; with CSF1R it was 14%; with CSK it was 17%; with CSNK1A1L, 16%; in the assay on CSNK1A1, 1%; with CSNK1D it was 5%. Further, the “%Inh” value in the assay with CSNK1E is reported as 8%; in the assay with CSNK1G1 it was 0%; in the assay with CSNK1G2 it was 0%; in the assay with CSNK1G3, 17%; with CSNK2A1, 15%; in the assay with CSNK2A2, 19%. Besides, the “%Inh” value was 2% in the assay with CTK and 0% in the assay with DAPK1.
